Results on 15 compounds are retold here after PubChem BioAssay (NCI).

This is part of a sample that, as a whole, favours compounds with a hit. Of some 83,000 tested, about 20% had one in any assay.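 The test compound was applied at a single concentration to cells in 96-well plates for 48 hours, and percent growth was recorded.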 A number with no mark means an inactive call. Activity calls are given as the source filed them. Rule for the calls: active = growth percent below 10; inactive = the rest.

Among the test systems are HCT-15 colon; HT29 colon; SNB-75 CNS; SNB-19 CNS; U251 CNS; PC-3 prostate; SK-MEL-5 melanoma; LOX IMVI melanoma; SK-MEL-28 melanoma; UACC-62 melanoma.
What all share (test): NCI-60 one-dose screen, 48 h (100 = growth as untreated, 0 = no growth, -100 = all killed)
Common to all, as to conditions: 10 µM unless noted

Consider `N#Cc1c(N)nc(NCCO)nc1-c1ccc(F)cc1`, for which the growth with HCT-15 colon is 99.9%; in the assay on HT29 colon it was 95.9%; in the assay on SNB-75 CNS, 79.2%; with SNB-19 CNS, 104%; in the assay with U251 CNS, 90.2%; in the assay with PC-3 prostate it was 92.9%. Besides, the growth with SK-MEL-5 melanoma was 95%; in the assay on LOX IMVI melanoma it was 90.8%; in the assay on SK-MEL-28 melanoma, 112%.

With `Cc1ccc(S(=O)(=O)Oc2cc(OS(=O)(=O)c3ccc(C)cc3)cc(OS(=O)(=O)c3ccc(C)cc3)c2)cc1`, the growth in the assay with HCT-15 colon is 98.1%; in the assay with HT29 colon it was 98.7%; with SNB-75 CNS it was 95.4%; in the assay with SNB-19 CNS, 104%; in the assay on U251 CNS it was 108%; in the assay on PC-3 prostate, 86.9%. Besides, the growth was 94.4% with SK-MEL-5 melanoma, 98.1% in the assay with LOX IMVI melanoma and 112% in the assay with SK-MEL-28 melanoma.

Take `CC/C=C1/C(=O)C=C[C@@H]1C/C=C\CCCC(=O)O`: the growth was 72.8% in the assay with HCT-15 colon; 78.9% in the assay with HT29 colon; 105% in the assay on SNB-75 CNS; 92.1% with SNB-19 CNS; 64.9% in the assay with U251 CNS; 80.5% in the assay with PC-3 prostate. For the same compound, the growth in the assay with SK-MEL-5 melanoma was 81.5%; with LOX IMVI melanoma, 19.9%; in the assay on SK-MEL-28 melanoma, 96.9%.

For `Cc1ccc(C(=NN=C(N)N)c2ccc(C)cc2)cc1`, the growth with HCT-15 colon is 11.6%; in the assay with HT29 colon, 0.831% (active); in the assay with SNB-75 CNS it was -1.11% (active); in the assay on SNB-19 CNS, 30.4%; in the assay with U251 CNS, 6.36% (active); in the assay on PC-3 prostate, 16.3%. Also, the growth was -68.6% (active) in the assay on SK-MEL-5 melanoma and -28.3% (active) in the assay on LOX IMVI melanoma.

On to `Cc1cc(NCCCCNc2ccnc3cc(Cl)ccc23)nc(Nc2ccc(C(=O)N3CCCC3)cc2)n1`, for which the growth in the assay on HCT-15 colon is 7.18% (active); with HT29 colon, -2.28% (active); in the assay with SNB-75 CNS, -9.47% (active); with SNB-19 CNS, 30.5%; in the assay with U251 CNS, -7.46% (active); with PC-3 prostate, 35.6%. Besides, the figures for the growth in the assay on SK-MEL-5 melanoma, with LOX IMVI melanoma and with SK-MEL-28 melanoma were -100% (active), -90.9% (active) and -72.8% (active), respectively.

Consider `COC1=C(OC)C(=O)C(OC)=C(OC)C1=O`, for which the growth with HCT-15 colon is 108%; in the assay with HT29 colon, 104%; with SNB-75 CNS, 106%; with SNB-19 CNS it was 99%; in the assay on U251 CNS, 105%; with PC-3 prostate, 95.5%. The growth in the assay with SK-MEL-5 melanoma was 105%; in the assay with LOX IMVI melanoma, 90.7%; in the assay on SK-MEL-28 melanoma it was 105%.

For the compound `N#Cc1c(-c2ccccc2)cc(-c2ccc(Nc3nc(Nc4ccc(F)cc4)nc(Nc4ccc(F)cc4)n3)cc2)nc1N`, the growth is 100% in the assay with HCT-15 colon; 94.1% in the assay with HT29 colon; 87.1% in the assay on SNB-75 CNS; 91.7% with SNB-19 CNS; 92% with U251 CNS; 75.8% in the assay on PC-3 prostate. Further, the figures for the growth in the assay with SK-MEL-5 melanoma and in the assay with LOX IMVI melanoma were 92% and 95.5%, respectively.

Regarding `O=C(c1ccccc1)c1c(/C=C/c2ccccc2)nc2ccccc2c1/C=C/c1ccc(Br)cc1`, the growth in the assay on HCT-15 colon is 108%; in the assay on HT29 colon it was 102%; in the assay with SNB-75 CNS it was 83.1%; in the assay on SNB-19 CNS, 88.9%; in the assay with U251 CNS, 95.9%; in the assay on PC-3 prostate it was 90.2%. The growth is 101% in the assay with SK-MEL-5 melanoma, 82% in the assay on UACC-62 melanoma and 108% in the assay with SK-MEL-28 melanoma.

As to `COc1ccc(-c2nc3ccc4[nH]ncc4c3c3c2CCCC3)cc1B(O)O`, the growth was 34.4% in the assay with HCT-15 colon; 67.2% in the assay with HT29 colon; 18.9% in the assay with SNB-75 CNS; 82.7% with SNB-19 CNS; 78% with U251 CNS; 57.6% with PC-3 prostate. Moreover, the growth is 73.8% in the assay on SK-MEL-5 melanoma and 40.4% with LOX IMVI melanoma.

With `Cc1ccc(C(=O)C2=C(O)C(=O)N(Cc3cccnc3)C2c2ccccc2F)o1` (configuration not stated), the growth in the assay on HCT-15 colon was 93.8%; in the assay with HT29 colon, 108%; in the assay with SNB-75 CNS it was 94.6%; in the assay on SNB-19 CNS, 105%; in the assay on U251 CNS it was 91.6%; in the assay with PC-3 prostate it was 96.7%. For the same compound, the growth is 100% in the assay with SK-MEL-5 melanoma, 80.8% in the assay with LOX IMVI melanoma and 115% with SK-MEL-28 melanoma.

On to `C=C1C(=O)O[C@H]2[C@H]1CC/C(COC(=O)C(=O)c1c[nH]c3ccccc13)=C\CC[C@@]1(C)O[C@@H]21`, for which the growth in the assay with HCT-15 colon is -42.9% (active); with HT29 colon, -55.3% (active); with SNB-75 CNS it was -55% (active); with SNB-19 CNS it was 30.3%; in the assay on U251 CNS it was -82.3% (active); with PC-3 prostate, -66.8% (active). The growth with SK-MEL-5 melanoma was -89.6% (active); in the assay with UACC-62 melanoma, -82.2% (active); in the assay on SK-MEL-28 melanoma, -54% (active).

With `COc1ccc2c(c1)O/C(=C\c1cccc(OCC(=O)Nc3nc(C)c(C)s3)c1)C2=O`, the growth is 94.1% in the assay with HCT-15 colon; -29.9% (active) in the assay with HT29 colon; -63.1% (active) with SNB-75 CNS; 88.5% with SNB-19 CNS; -64.5% (active) with U251 CNS; -38.7% (active) in the assay with PC-3 prostate. In addition, the growth is 111% in the assay on SK-MEL-5 melanoma, -68% (active) with LOX IMVI melanoma and 84.8% with SK-MEL-28 melanoma.

Turning to `C=C1C(=O)O[C@H]2[C@H]1CC/C(COC(=O)C(=O)c1c[nH]c3ccc(OC)cc13)=C\CC[C@@]1(C)O[C@@H]21`, the growth is -49.8% (active) with HCT-15 colon; -69.7% (active) with HT29 colon; -88.4% (active) with SNB-75 CNS; -17.6% (active) with SNB-19 CNS; -97.8% (active) in the assay with U251 CNS; -70% (active) in the assay with PC-3 prostate. Also, the growth in the assay on SK-MEL-5 melanoma is -96.6% (active); in the assay on LOX IMVI melanoma, -77.4% (active); with SK-MEL-28 melanoma it was -75.3% (active).

As for `C[C@H]1[C@H]2[C@H]3CC[C@@H]4[C@@]5(C)C/C(=C/c6ccco6)C(=O)C(C)(C)[C@@H]5CC[C@@]4(C)[C@]3(C)CC[C@]23CO[C@]1(C)[C@@H](C(=O)/C=C\c1ccco1)C3`, the growth was 112% in the assay with HCT-15 colon; 105% in the assay with HT29 colon; 88.2% in the assay on SNB-75 CNS; 91.8% in the assay with SNB-19 CNS; 83.4% in the assay on U251 CNS; 79.7% in the assay on PC-3 prostate. Further, the growth was 55.7% in the assay with SK-MEL-5 melanoma, 93.6% in the assay with LOX IMVI melanoma and 43.9% in the assay with SK-MEL-28 melanoma.

With `Cc1cc(NCc2cc(Nc3ccnc4cc(Cl)ccc34)ccc2F)nc(N2CCCC2)n1`, the growth is -60.7% (active) in the assay on HCT-15 colon; -40.2% (active) in the assay with HT29 colon; -87.3% (active) in the assay with SNB-75 CNS; 28.9% with SNB-19 CNS; -64.7% (active) with U251 CNS; 17.5% with PC-3 prostate. For the same compound, the results for the growth in the assay with SK-MEL-5 melanoma, with UACC-62 melanoma and with SK-MEL-28 melanoma were -94.2% (active), -62.6% (active) and -69.4% (active), respectively.
